The results in this text go back to PubChem BioAssay AID1508600 (Functional Genomics Laboratory (NCATS/FGL), 2020).

The whole screen tested about 53,000 sequences, of which about 3,700 (7%) were called active. This excerpt belongs to a sample that is enriched for actives. Values without a mark were called inactive.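 Rule for the calls: active = gene knockdowns whose robust z-score for IL-1 alpha signal is at least 2 or at most -2, so actives lie on both sides; inactive = the rest.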

A short description of this assay: Components of the Cytosolic LPS Sensing Pathway: Gene Identification via Genome-wide siRNA Screen.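 Note: robust z of the log signal after scaling to non-targeting control siRNA wells of the plate.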 The settings on record: RAW264.7 macrophages, IL-1a HTRF, actives lie on both sides, screened at 100 nM (by protocol), cells primed 5 h with Pam3CSK4 first. The gist of the method: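 Supernatant IL-1a by HTRF from RAW264.7 cells primed with Pam3CSK4 (5 hours) and transfected with LipidA (24 hour) after 48h siRNA knockdown at 100 nM; cell viability checked with CellTiter-Glo.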
In the case of GCAACACACCAUAUCAGGATT against Tas2r135, the z-score is -0.322.

Turning to GGUCCAUUGGGAGUUUGAGTT against Slc2a6, the z-score was 3.14 (active).

Turning to GGAAAUCAAGCCCUACAUCTT against Col4a2, the z-score was 0.152.

Consider CGUGGUAGUGAAAAUUGAGTT against Xbp1, for which the z-score is 0.282.

For GGAUUUCAUUAUCCUGUUUTT against Zfp608, the z-score was -1.19.

For the sequence GCCUAUCAGUAUCAUAGUUTT against Dnajc10, the z-score is 0.905.

For the sequence CCUACUCAAAUGAAGUUGUTT against Cdk17, the z-score is -0.384.

GCUGUUCCACAUUGAAGUGTT against Pcdh18: the z-score is 2.84 (active).

Consider GCUGGUGAUGACGUGUAUCTT against Slc32a1, for which the z-score is 0.357.

GGCAUUCAGAGCUGAUUCATT against Mia3: the z-score was 0.93.

For the sequence GGCUCAGAAGAAAAUGGAUTT against Kcnk4, the z-score is 0.166.

As for GGCAAACUGUCUCUUCAGATT against Pim1, the z-score is -0.131.

With GGUCUAGCUCAAAAUCCCATT against Srek1, the z-score is -1.3.

Consider GCAAAACUUGACUACCGCCTT against Bzw1, for which the z-score is 2.08 (active).

Regarding GCUGAAUACAGUUGGUGCUTT against Nelfa, the z-score was -0.259.

Consider GGCUGUUUUUGCCGGUAUCTT against Teddm3, for which the z-score is 1.58.

Consider GGAUGAGAGGUAAAGUAACTT against Nptxr, for which the z-score is 0.802.

As to GGCCCAACAUAUAUCAAAUTT against Adck2, the z-score was 1.38.

Take GCUGACCGGCAUUUACCAUTT against Mcm2: the z-score was 2.78 (active).

For CGGCAAAUUCGUGAAAAGGTT against Olfr575, the z-score is 0.118.

As to GCAACAUGUAGGCAACAUCTT against Tmx2, the z-score is -0.179.

As to GCAUUGACAAGAUAUCUAATT against Abhd17c, the z-score is 1.74.

For GGACAAGAGAACAACUAGUTT against Mrtfb, the z-score is 0.0162.

As for GGACAGUUUACUCCAGAUATT against Foxc1, the z-score was 2.84 (active).

For the sequence GGUCCGAGAGACAUUGGCATT against Lmx1b, the z-score was -0.118.

For CCAUUUUUGCUCAAUUUGCTT against Eif1ax, the z-score is -0.943.

Regarding GGAUAUACAAGCACAAACUTT against Gjc3, the z-score was 0.432.

Turning to GGUUCAAGAGGAGACUACUTT against BC005624, the z-score is -0.127.

As for GGGUGAUAGCAAGACACAGTT against Olfr720, the z-score is 1.06.

On to GGAGCUGUCCAGGUUUAUUTT against Psmd6, for which the z-score was -2.72 (active).

For the sequence GGUCAUCUUACAGUUUAAATT against Smap2, the z-score is 0.593.

For GCAAAAUCUAGGGAUAAGATT against Trdv2-2, the z-score was 0.259.

Consider GGACUUUUCAUUUGAAGCATT against Gar1, for which the z-score is 1.03.

For the sequence GGAACUUCGUCAGUACAUUTT against Setdb1, the z-score is 5.77 (active).

For GCGUAUUCAGCUGGGAUAGTT against Marveld2, the z-score was -2.42 (active).

For the sequence GCGGAAGUCGACCUUUGAUTT against Cd164, the z-score was -0.238.

For the sequence GCCAUUCUAAGCUGCCAAATT against Mcat, the z-score is -0.000938.

In the case of GACUAAACAGAUCUUCUCUTT against Klra15, the z-score is -0.651.

On to GCGCAUCUAUGAAAAAACATT against Cerk, for which the z-score is -0.471.

Consider CGCCAGCAGAACUCAAAUATT against Gm11992, for which the z-score is 0.623.

Take GCCCGAUAUUAUAACGGUGTT against Eomes: the z-score was 2.97 (active).

Turning to GGCUGUGAUCUCCUGGCUUTT against Rnft2, the z-score was -1.46.

As to GGCGGAUGAACAAAGUUGGTT against Polr1e, the z-score is 0.0863.

In the case of GGGUCAACUACUCACACUGTT against Crhr2, the z-score is 0.78.

GGAAGGUCAUGUGAAUAUCTT against A930002I21Rik: the z-score was -1.6.

With GGUUCAGAAGUCUAUGUCUTT against Ufsp1, the z-score is 0.866.

For GGUAACCAUGAUGAUGACATT against Tmem38b, the z-score is -2.05 (active).

Take GGUUGUUGAAAAGUCUUUATT against Rasa2: the z-score was -0.102.

On to GGUAAAACAGAGGAGUCGGTT against Scaf1, for which the z-score was -0.444.

For the sequence GGCACUUCUUAAUCCCACATT against Nfe2, the z-score was -2.41 (active).

Regarding GUUUCAGUGCAGCCAUUACTT against Olfr518, the z-score was -0.747.

On to GGCACUGGGCAAACAUUAATT against Ptprcap, for which the z-score was 1.09.

As for GGAACAUUCUAGAAUCUGUTT against Rps6kb2, the z-score was 0.986.

With GGAAAAUAAGCAUAGUGAUTT against Spesp1, the z-score is -0.35.

Take GCACGGUAUCUCGAAGUCGTT against Spata18: the z-score was -0.785.

Consider GCCAGUGGUAGCGAUAUGATT against Zscan4c, for which the z-score was -0.263.

Take CCUUCAACUAUGGCAAAUATT against Cacul1: the z-score was -0.241.

In the case of CCACCAGAAUCCUAACACATT against Nucb2, the z-score is 2.55 (active).

Turning to GGUCUUUAGAAUUAGGCUCTT against Pml, the z-score is 0.188.

Take GGACCUUGAGAUAUCUUUUTT against D130020L05Rik: the z-score was -0.361.

On to CCUCCACUAUACGGUAAGUTT against Pla2g2c, for which the z-score is -3.37 (active).

On to CCUUAUGCAUGACUUGAGUTT against Exoc4, for which the z-score is -0.2.

Regarding GGCUCCUCAUUACCUCUACTT against Rrp7a, the z-score was 0.233.

On to GAGUUGGCUCGAAACUGCCTT against Fbxl15, for which the z-score is 3.54 (active).

On to CCACACCAGAGGUCUUUGATT against Pde4dip, for which the z-score is -1.74.

With GGUACUUUGGAGAUUGUAATT against Rdh14, the z-score is -0.462.

With GCCAAAUUGUCCCGGGCAUTT against Usp39, the z-score is 0.457.

As to GGAUGUUUUAACUUGGAAATT against Sema5a, the z-score is 2.25 (active).

Consider GGAUUAUGAUUUGCCUGAUTT against 4932414N04Rik, for which the z-score is 1.05.

Regarding GGGACUCAACCUAUAUCUUTT against Gnpat, the z-score was 0.118.

As for GGGAUUGUGAAUUUCAUGUTT against Gca, the z-score is 1.3.

For the sequence CGACCAGAGUUAUCUGAAUTT against Ctf2, the z-score was 2.2 (active).

Turning to GGAACAAGUUUGUGCUUUCTT against Cpd, the z-score was 0.728.

With GGCAGAGAAUCAGCUCCUUTT against Il16, the z-score was 0.377.

As for CCAUUUCAGGCAUGAAGAATT against Tsga10, the z-score is -1.13.

Consider CGUGCAUCCCUAUAUCCUATT against Panx2, for which the z-score was 0.343.

Turning to GCAUUAAGCAAUGGCAUCATT against Cbfa2t2, the z-score is 0.21.

GGCAGUACAACUGGUCUACTT against 0610040J01Rik: the z-score was 2.21 (active).

In the case of GGUUCUGGUUGAUAGAGAUTT against 4931428L18Rik, the z-score was 0.373.

For the sequence GCGUGCAGCCCUCAAUGAATT against Ppp2r5b, the z-score was 0.84.

For GGAAUUCAAUGACGUGUACTT against Mapk14, the z-score was 0.493.

Take GGAUGUCCUUGACUUUAAATT against Atp6v0a4: the z-score was 0.704.

On to GGCACAGAGAUUGAAGAUCTT against Sry, for which the z-score was 2.04 (active).

For the sequence CGUUUUGUACAGAUAUACUTT against Fam3b, the z-score is -0.571.

Consider CGUCUUACACGGUUCAAAGTT against Tbc1d10a, for which the z-score is 0.809.

Consider GCCUUCUGAUUCAUUUUCUTT against Naa38, for which the z-score is 0.525.

On to GCCCUUGGAAUUUACCACUTT against Aldh8a1, for which the z-score was -0.546.

Consider GCCCUUAAAACAUAACCACTT against Fgf9, for which the z-score was 0.615.

For the sequence GGAAGAUUGAAAUAGGCGATT against Mecom, the z-score is -1.25.

Take GGAUUUGUGUCCAUCGUGCTT against Olfr66: the z-score was 0.00905.

For the sequence GGCACAUCUCCCUAACACUTT against Mvb12b, the z-score was -2.02 (active).

As to GGUACGAGAACAACUGACUTT against Acot3, the z-score is 0.269.

With GCGGCACUUUAUCAUUAUCTT against Hint3, the z-score was 0.398.

As for GGACAUGAUCGACGACUACTT against Zfyve28, the z-score is 0.109.

As for GGCCUAUCAGAUAAAGAAGTT against Vps37b, the z-score was -1.04.

Regarding GGCUUUGGACUGUAUGACCTT against Ccdc159, the z-score was -0.923.

GGUUCUUGGUUUACAUAAGTT against Slc39a12: the z-score is -1.23.

For GGAGCAGAAUGAGAAGACUTT against Marchf8, the z-score was 2.16 (active).

Take GCACAGGUUCAAGUGGAACTT against Prnd: the z-score was -1.41.

Regarding GUGGUCUUUAUCGGCAUGATT against Slc35c1, the z-score is 0.287.

As to GGAUAUGACUAGGUGAAUUTT against Ebf3, the z-score is -1.04.

Consider CCUGUCUGGACUUGUCUAATT against Ica1, for which the z-score was -2.05 (active).

Take GGACCAAGGAUGUUCGCUUTT against Cnr2: the z-score was 1.14.

As to GGGCCUGCUCUCUUUUCUGTT against Mfsd14b, the z-score was 1.18.

Consider GGAUGAAUAAGGACAGAUUTT against Phospho2, for which the z-score was 0.335.

As to GGCCUGGAUGAAUGAAAAGTT against Gins4, the z-score is 0.665.

GGGAAUUCUCCUGUUUGCUTT against Plp2: the z-score was -2.22 (active).

GCGAGAAUUGGACAAAUUATT against Acot12: the z-score was 0.784.
